Compound activity as filed in PubChem BioAssay.
Pf growth 96h: inhibits malaria parasite growth, 96 h. Potency, µM (highest dose often 28.7 µM), for inactives: top-dose activity change, negative = inhibition, actives largely listed as inhibitors. P. falciparum luciferase reporter growth, 96 h. AID 504834. actives 6.9% (n = 320,000); note: % is set by controls: 0 for no effect and ±100 for the full control effect
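Two-generation exposure (96 h) targets delayed-death phenotype. Reporter parasites carrying integrated firefly luciferase, in red cells at 2% hematocrit and 0.05% parasitemia final, kept at 37 C, 5% CO2; luminescence loss indicates inhibition.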
Vaccinia Venus: vaccinia inhibition (Venus reporter) | Vaccinia virus Venus reporter expression, fluorescence | Potency, µM (titrated, usually from 36.5 µM), without a hit: top-dose activity change, negative = inhibition, actives largely listed as inhibitors | actives 0.46% (n = 330,000); calls by dose curve; tested in A549 cells; note: % is set by controls: 0 for no effect and ±100 for the full control effect; nearly all actives have a fitted effect of over 30% in size
NS1 inh: inhibitors of influenza NS1 protein function; Potency, µM (series often up to 46.1 µM), for the others: at the top dose activity, positive = more growth; actives 0.4% (n = 270,000); AID 2326; calls by dose curve; note: actives are rising curves; nearly all actives have a fitted effect of over 50% in size
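Read-out: OD600 growth recovery of NS1-expressing budding yeast. Cells grown overnight at 30C in -URA glucose medium, washed, resuspended and diluted 1:100 in 2% galactose assay medium, pH 6.0. Same strain lacking NS1 served as positive control.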
Pf growth 48h: inhibits P. falciparum growth in the first generation, 48 h. P. falciparum luciferase growth in erythrocytes, 48 h. Potency, µM (titrated, usually from 28.7 µM), without a hit: at the top dose activity change, negative = inhibition, hits mostly inhibitors. actives 5.9% (n = 310,000). AID 504832; note: % is set by controls: 0 for no effect and ±100 for the full control effect
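In quantitative HTS format, infected erythrocytes bearing luciferase-reporter parasites were treated for a single generation at 37 C. Luminescence after adding detection reagent served as the growth measure.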
VACV mCherry inh: vaccinia inhibition (mCherry reporter) | actives 0.63% (n = 310,000) | Potency, µM (highest dose often 36.5 µM), inactives show top-dose activity change, negative = inhibition, hits mostly inhibitors | Vaccinia virus mCherry reporter infection, fluorescence; calls by dose curve; tested in A549 cells; note: % is set by controls: 0 for no effect and ±100 for the full control effect; nearly all actives have a fitted effect of over 35% in size
HCV inh: blocks hepatitis C virus | Huh7.5.1 HCVcc-Cre infection, luciferase reporter, 44 h | Potency, µM (titrated, usually from 41.8 µM), for the others: at the highest dose activity change, negative = inhibition, actives largely listed as inhibitors | actives 3.4% (n = 340,000); note: % is set by controls: 0 for no effect and ±100 for the full control effect
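HCVcc-Cre virus at an moi near 0.5 was added right after compound to cells cultured 4 h from seeding (1,000 cells/well). Luciferase activity was determined 44 h later, 15 min after substrate addition at RT.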
* marks the source's active call; other numbers are inactive results; i = inactive; ? = inconclusive; / = not tested or not shown; [ ] = another dose, or the depositor's remark. A selection: hits, their analogues and other compounds. The true share with any hit is near 11%. Unless noted, calls come from the whole dose curve; as a rule, active = well fitted inhibition curve with a large enough effect; inconclusive = small, poorly fitted or top-dose-only effect, or another doubt; inactive = no such curve, though single readings can be large or run the other way. Potency is the fitted concentration of half-maximal effect.

SMILES	Pf growth 96h	Vaccinia Venus	NS1 inh	Pf growth 48h	VACV mCherry inh	HCV inh
COc1ccc(C(=O)Nc2ccccc2C(=O)NC(Cc2ccc(O)cc2)C(=O)NNC(=O)c2ccncc2)cc1 (configuration not stated)	151%	-14%	/	12µM*	-14%	-25%
O=C1CSC(c2cn(-c3ccccc3)nc2-c2cccs2)N1Cc1ccccc1 (configuration not stated)	2%	/	5%	/	/	/
Cc1cccc(NC(=O)C2CC(=O)OC23CCCCC3)c1 (configuration not stated)	8%	-14%	3%	/	i	21%
CC(C)=CCc1c2c(c3occ(-c4ccc(O)cc4)c(=O)c3c1O)C=CC(C)(C)O2	?	?	1%	?	?	?
O=C(Nc1cccc(-c2nnc(-c3ccco3)o2)c1)C(c1ccccc1)c1ccccc1	5.2µM*	?	-66%	/	?	?
COc1cccc(C2C(C(C)=O)=C(C)Nc3ncnn32)c1 (configuration not stated)	79%	4%	3%	-2%	-3%	27%
Cc1ccc(C)c(NC(=O)Cn2c(=O)n(Cc3cccs3)c(=O)c3cccnc32)c1	/	-14%	/	/	i	/
CCOCCCn1c(=N)c(C(=O)NCc2ccccc2)cc2c(=O)n3ccccc3nc21	/	-4%	/	/	0%	/
O=C(CN1CCSC1=NCc1ccccc1)c1ccc(Cl)cc1	?	-15%	?	-24%	-26%	13µM*
O=C(CN1CCN(Cc2ccc3c(c2)OCO3)CC1)Nc1cc(S(=O)(=O)N2CCCC2)ccc1Cl	?	-14%	-1%	?	-14%	6.3µM*
CC(OC(=O)c1ccccc1NCCO)C(=O)Nc1ccc(S(=O)(=O)N2CCOCC2)cc1 (configuration not stated)	-29%	-1%	/	?	-6%	8.9µM*
c1ccc2cc(CN3CCOCC3)ccc2c1	7%	-4%	8%	5%	-10%	9%
CC[C@@]12C(=O)N(c3cccc(F)c3)C(=O)N1[C@H](c1ccc(OC)cc1)[C@@H]1C(=O)N(C(C)(C)C)C(=O)[C@@H]12	?	0%	/	?	-29%	29%
COc1ccc(CN2CCN(CC(=O)Nc3ccccc3C(=O)NC3CC3)CC2)cc1F	?	/	/	10µM*	/	-1%
CCC1CN(S(=O)(=O)c2ccc3c(c2)NC(=O)CC(=O)N3)c2cc(Cl)ccc2O1 (configuration not stated)	?	-22%	12%	2.1µM*	-26%	-22%
COC(=O)C1=C(C)NC(C)=C([N+](=O)[O-])[C@H]1c1ccccc1C(F)(F)F	/	-13%	/	/	11%	/
Cc1ccc(N=C2SC(C(=O)Nc3ccc(OC(F)(F)F)cc3)C(N)=C2C(=O)Nc2c(C)cc(C)cc2C)cc1 (configuration not stated)	12µM*	?	?	?	?	?
COc1ccc(-n2c(Cc3cccn3C)nnc2SCC(=O)Nc2ccc(F)cc2F)cc1	?	/	3%	?	/	-12%
O=C(c1cnn2c(C(F)(F)F)cc(-c3ccccc3)nc12)N1CCC2(CC1)OCCO2	15µM*	/	-6%	/	/	1%
Cc1cc(S(=O)(=O)N2CCCOC2CNC(=O)C(=O)NCc2ccco2)ccc1F (configuration not stated)	40%	-19%	/	23%	?	18%
CCOC(=O)Cc1csc(NC(=O)c2c(O)c3ccccc3n(C)c2=O)n1	3%	/	-35%	1%	/	/
O=C(CN1CCN(C(=O)c2ccccc2)CC1)Nc1cc(S(=O)(=O)N2CCCC2)ccc1Cl	?	/	/	10µM*	/	?
CCOC(=O)c1c(-c2ccccc2)[nH]c2ccc(O)cc12	/	?	-31%	-6%	/	11µM*
COc1ccccc1/C=C/c1ccc2cccc(O)c2n1	35%	-12%	-64%	-11%	?	?
COc1cccc(C2CC(c3ccc(F)cc3)Nc3nc(N)nn32)c1 (configuration not stated)	1%	/	7%	0%	/	8%
SMILES	Pf growth 96h	Vaccinia Venus	NS1 inh	Pf growth 48h	VACV mCherry inh	HCV inh
CCOc1ccc(NC(=O)CCn2c(-c3ccc(F)cc3)cc(C(C)=O)c2C)cc1	/	-12%	/	/	-13%	/
CCC(=O)Nc1cc(-c2cc3ccccc3oc2=O)ccc1OC	2.9µM*	/	-12%	85%	/	?
COc1ccc2oc(C(=O)OCC(=O)N3CCN(S(=O)(=O)c4ccc(C)cc4)CC3)c(C)c2c1	2%	/	-15%	-9%	/	?
C=CCn1c(SCc2nc3ccccc3[nH]2)nnc1-c1ccccn1	10µM*	/	-1%	-8%	/	7%
COc1ccc(-c2noc(N(C)CC(=O)Nc3cccc(C(F)(F)F)c3)n2)cc1	6%	?	-35%	80%	/	11µM*
CC1CCCN(C(=O)CNC(=O)c2sc3ccccc3c2Cl)C1 (configuration not stated)	130%	-20%	/	100%	-2%	?
CCCSc1nc(N)c2c3c(sc2n1)CN(C)CC3	?	?	-2%	?	/	-12%
CC1CCN(CCCNC(=O)c2cn(C)c3ccc(S(=O)(=O)N4CCCC4)cc3c2=O)CC1	6%	/	-2%	12%	/	9%
COc1ccc(CC(=O)Nc2ccc(-c3cn4cccc(C)c4n3)cc2)cc1OC	/	?	4%	-22%	/	10µM*
Cc1ccc(Cn2c(C)c3cnn(CC(=O)O)c(=O)c3c2C)cc1	/	0%	/	/	2%	/
Cc1ccc2cc(C#N)c(N3CCCN(C(=O)c4cnccn4)CC3)nc2c1	?	3%	0%	-34%	-19%	24%
COc1ccccc1CCNCc1ccc(OC)c(OCc2ccccc2)c1	0%	/	-17%	0%	/	10µM*
Cc1ccccc1C(=O)N1CC(=O)Nc2ccc(Cl)cc2C1c1ccccc1 (configuration not stated)	/	-13%	/	/	-8%	/
COc1ccccc1C(=O)NCCC(=O)N1CCN(S(=O)(=O)c2cccc(Cl)c2)CC1	?	/	/	?	/	-14%
COc1cc(NC(=O)c2cc(-c3ccc(Cl)c(Cl)c3)on2)cc(OC)c1OC	/	-5%	/	/	-18%	/
COc1nc(N)nc(N)c1NS(=O)(=O)c1ccc(C)cc1	14%	-6%	-4%	1%	-2%	7%
COC(=O)c1cc2c(C)nn(-c3ccccc3)c2s1	?	-29%	-10%	38%	/	6.3µM*
Cc1ccccc1C(=O)Nc1ccc(-c2nc3ccc(C(=O)c4ccccc4)cc3[nH]2)cc1	?	?	-13%	8.3µM*	/	11µM*
Cc1c(NC(=O)OCCNC(=O)Nc2ccccc2)sc(=S)n1C	4.7µM*	3%	-6%	12%	-3%	12%
CC(C)(C)c1csc(N/N=C/c2cccnc2)n1	?	-17%	-38%	13µM*	-9%	?
N[C@@H](Cc1c[nH]c2ccc(O)cc12)C(=O)O	16%	-15%	?	31%	-4%	5%
